Measurements published in PubChem BioAssay (EPA / NIEHS).
Records with an inconclusive call do not appear. The source made the active and inactive calls. How the source made its calls: active means hit-call score of the fitted dose curve at least 0.9, where 1 is the maximum; inconclusive means response in the unintended direction; inactive means score below 0.9.

target: Estrogen receptor beta (Homo sapiens) (UniProt Q92731); assay: OT_ER_ERbERb_0480: Odyssey Thera (OT) 8-hour HEK293T Protein-Complementation Assay for Estrogen Receptor-beta/-beta Homodimer (AID 2283357);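 further: active means signal gain over DMSO baseline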
Sequence (Q92731 whole entry, looked up, the tested form may be a part): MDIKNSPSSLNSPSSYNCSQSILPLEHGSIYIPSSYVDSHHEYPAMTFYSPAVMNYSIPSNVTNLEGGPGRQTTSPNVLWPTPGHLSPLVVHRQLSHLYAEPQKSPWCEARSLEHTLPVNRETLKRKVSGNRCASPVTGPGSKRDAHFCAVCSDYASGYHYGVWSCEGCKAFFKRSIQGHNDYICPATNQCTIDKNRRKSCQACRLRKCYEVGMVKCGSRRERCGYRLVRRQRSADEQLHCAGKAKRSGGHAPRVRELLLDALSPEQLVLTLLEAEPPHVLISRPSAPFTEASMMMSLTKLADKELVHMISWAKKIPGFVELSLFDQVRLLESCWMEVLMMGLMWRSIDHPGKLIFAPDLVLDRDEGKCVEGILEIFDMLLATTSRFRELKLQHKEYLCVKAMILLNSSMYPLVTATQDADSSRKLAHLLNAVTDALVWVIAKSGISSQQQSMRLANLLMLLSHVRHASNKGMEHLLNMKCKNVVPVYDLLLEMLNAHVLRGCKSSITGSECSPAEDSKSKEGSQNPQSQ
Summary of the method: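 Fluorescence intensity, nuclear for agonists and nuclear plus cytoplasmic for antagonists, was quantified by laser scanning cytometry versus vehicle after 8 h treatment. The cells were HEK293T stably carrying ER beta LBD fragment-complementation partners.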

Q: How did the outcome turn out when `CCCCCCCCC(CO)CCCCCC` (stereo not given) was run?
A: inactive

Q: For `C[Si](C)(C)N[Si](C)(C)C`, which outcome is on record?
A: inactive

Q: With `C=CCOC(=O)c1ccc(C(=O)OCC=C)c(C(=O)OCC=C)c1` as the compound, how does the outcome read?
A: inactive

Q: For `O=C(Nc1ccccc1)c1cc(Cl)ccc1O`, which outcome is on record?
A: inactive

Q: For `CC(C)c1cc(C(C)C)cc(C(C)C)c1`, which outcome is on record?
A: inactive

Q: With `CC(C)c1ccc(O)c(C(C)C)c1` as the compound, how does the outcome read?
A: inactive

Q: For `c1ccc(Nc2cccc3ccccc23)cc1`, which AC50 is on record?
A: 29.1 µM (active)

Q: How did the outcome turn out when `CCCCCCCCCCCCCCCCCCOS(=O)(=O)O` was run?
A: inactive

Q: Which AC50 does the source give for `CCCCCCCOC(=O)c1ccc(O)cc1` here?
A: 2.68 µM (active)

Q: For `O=C(O)C1CCC(C(=O)O)CC1` (stereo not given), which outcome is on record?
A: inactive

Q: With `COc1ccc(-c2coc3cc(O)cc(O)c3c2=O)cc1` as the compound, how does the AC50 read?
A: 2.05 µM (active)

Q: `CC(=O)OCc1ccccc1` was tested. Which outcome did it give?
A: inactive

Q: `CN(C)c1ccc2nc3ccc(=[N+](C)C)cc-3sc2c1` was tested. Which AC50 did it give?
A: 70.8 µM (active)

Q: How did the outcome turn out when `N#Cc1ccc(C(c2ccc(C#N)cc2)n2cncn2)cc1` was run?
A: inactive

Q: Which AC50 does the source give for `Oc1ccccc1Cc1ccccc1O` here?
A: 31.6 µM (active)

Q: How did the outcome turn out when `CCOC(=O)C1=NOC(c2ccccc2)(c2ccccc2)C1` was run?
A: inactive

Q: For `CCCCCCCCCCCCc1ccc(O)cc1`, which AC50 is on record?
A: 0.853 µM (active)

Q: How did the outcome turn out when `CC(C)(C)C1CCC(=O)CC1` was run?
A: inactive

Q: Which outcome does the source give for `CO[Si](C)(C)OC` here?
A: inactive

Q: With `CCCCCCOC(=O)CCCCC(=O)OCCCCCC` as the compound, how does the outcome read?
A: inactive
